Among the data in PubChem BioAssay (NCI) are growth values, retold here.

The structures appear in SMILES notation. This is part of a sample that, as a whole, favours compounds with a hit. Of some 83,000 tested, about 20% had one in any assay.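 Cell lines were cultured in 96-well plates, exposed to a single compound concentration, and assessed for percent growth 48 hours later.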 Values without a mark were called inactive. Active and inactive are the calls of the source. The calls were made as follows: active = growth percent below 10; inactive = the rest.

What all share (assay): NCI-60 one-dose screen, 48 h (100 = growth as untreated, 0 = no growth, -100 = all killed)
One assay has as its system SK-MEL-2 melanoma. To be noted: 10 µM unless noted.
The next assay relates to EKVX NSCLC. Conditions: 10 µM unless noted.
A further assay relates to SN12C renal. Conditions: 10 µM unless noted.
Another assay concerns UO-31 renal. To be noted: 10 µM unless noted.
For the next assay, the system named is TK-10 renal. To be noted: 10 µM unless noted.
For the next assay, the system named is ACHN renal. Conditions: 10 µM unless noted.
In the next assay the test system is CAKI-1 renal. Conditions: 10 µM unless noted.
The next assay has as its system A498 renal. To be noted: 10 µM unless noted.
The next assay relates to CCRF-CEM leukemia. Conditions: 10 µM unless noted.
A further assay deals with MOLT-4 leukemia. Conditions: 10 µM unless noted.
The test system of the next assay is SR leukemia. To be noted: 10 µM unless noted.
Another assay relates to RPMI-8226 leukemia. To be noted: 10 µM unless noted.
Another assay deals with OVCAR-8 ovarian. Conditions: 10 µM unless noted.
The test system of the next assay is OVCAR-5 ovarian. To be noted: 10 µM unless noted.
A further assay relates to OVCAR-4 ovarian. To be noted: 10 µM unless noted.
For another assay, the system named is IGROV1 ovarian. To be noted: 10 µM unless noted.
A further assay relates to OVCAR-3 ovarian. Conditions: 10 µM unless noted.
In the next assay the test system is HS 578T breast. Conditions: 10 µM.
Another assay has as its system NCI/ADR-RES ovarian. Conditions: 10 µM unless noted.
A further assay relates to SK-OV-3 ovarian. To be noted: 10 µM unless noted.

As to `Cc1cc(-c2nnc(/C=C/c3ccc4c(c3)OCO4)o2)n[nH]1`, the growth is 30.1% in the assay on SK-MEL-2 melanoma; 90.6% in the assay on EKVX NSCLC; 85.5% in the assay with SN12C renal; 70.1% in the assay with UO-31 renal; 81.8% in the assay with TK-10 renal; 95.7% with ACHN renal. Besides, the growth in the assay with CAKI-1 renal was 59.8%; in the assay with A498 renal it was 73.2%; with CCRF-CEM leukemia it was 58.1%; in the assay on MOLT-4 leukemia it was 69.7%; in the assay on SR leukemia, 18.7%; in the assay on RPMI-8226 leukemia, 66.5%. In addition, the growth in the assay with OVCAR-8 ovarian is 91.5%; in the assay on OVCAR-5 ovarian, 92.2%; with OVCAR-4 ovarian, 96.8%; with IGROV1 ovarian, 40.7%; with OVCAR-3 ovarian, 63.4%; in the assay with HS 578T breast, 80%. Besides, the growth in the assay on NCI/ADR-RES ovarian was 31.3%.
For `O=C(NC1CC1)c1ccc(-c2nc3ccc4[nH]ncc4c3c3c2CCCC3)cc1`, the growth was 2.88% (active) with SK-MEL-2 melanoma; 55.6% with EKVX NSCLC; 48.4% in the assay with SN12C renal; 25.9% in the assay on UO-31 renal; 8.68% (active) in the assay on TK-10 renal; 17.1% in the assay with ACHN renal. The growth with CAKI-1 renal was 0.658% (active); with A498 renal, -5.47% (active); with CCRF-CEM leukemia, 29.7%; in the assay with MOLT-4 leukemia it was 38.8%; in the assay on SR leukemia, 32.2%; in the assay on RPMI-8226 leukemia, 50.5%. For the same compound, the growth is 38.8% in the assay on OVCAR-8 ovarian; 75.2% in the assay on OVCAR-5 ovarian; 61.6% with OVCAR-4 ovarian; -7.43% (active) with SK-OV-3 ovarian; 58% in the assay on OVCAR-3 ovarian; 72.1% in the assay on NCI/ADR-RES ovarian.
As to `CCCCCCCCCCCCCCCCOc1ccc(S(=O)(=O)N(C)C)cc1[N+](=O)[O-]`, the growth in the assay with SK-MEL-2 melanoma was 97.1%; in the assay with EKVX NSCLC, 98.8%; in the assay with SN12C renal, 93.1%; in the assay on UO-31 renal, 98.5%; in the assay with TK-10 renal it was 86%; in the assay with ACHN renal it was 93.5%. Further, the growth with CAKI-1 renal was 99.1%; in the assay with A498 renal, 118%; with CCRF-CEM leukemia it was 114%; in the assay with MOLT-4 leukemia it was 103%; in the assay on SR leukemia, 81.6%; in the assay on RPMI-8226 leukemia it was 107%. Also, the growth was 102% in the assay with OVCAR-8 ovarian; 101% with OVCAR-5 ovarian; 101% in the assay on OVCAR-4 ovarian; 79.2% with SK-OV-3 ovarian; 117% with OVCAR-3 ovarian; 80.4% in the assay with HS 578T breast. Further, in the assay on NCI/ADR-RES ovarian, the growth is 115%.
For `COc1cc(NC(C)CCCN)c2ncccc2c1Sc1ccc(Cl)cc1` (stereo unspecified), the growth was 102% in the assay on SK-MEL-2 melanoma; 71.9% with EKVX NSCLC; 64.9% in the assay on SN12C renal; 40.1% in the assay with UO-31 renal; 78.6% in the assay with TK-10 renal; 74.8% in the assay with ACHN renal. The growth in the assay with CAKI-1 renal is 50.2%; in the assay on A498 renal, 55.9%; in the assay on CCRF-CEM leukemia, 44.7%; with MOLT-4 leukemia, 31.7%; in the assay with SR leukemia it was -35.2% (active); with RPMI-8226 leukemia it was -8.1% (active). The growth with OVCAR-8 ovarian was 33.3%; with OVCAR-5 ovarian, 77.8%; in the assay with SK-OV-3 ovarian it was 94.7%; with IGROV1 ovarian it was 38.9%; in the assay on OVCAR-3 ovarian, 58.6%; in the assay on HS 578T breast, 58.9%. Besides, the growth with NCI/ADR-RES ovarian was 91.6%.
On to `COc1cc2nccc(Oc3ccc(NC(=O)C4(C(=O)Nc5ccc(F)cc5)CC4)cc3)c2cc1OC(=O)c1ccc(N)cc1`, for which the growth in the assay with SK-MEL-2 melanoma is 31.3%; with EKVX NSCLC, 25.7%; in the assay with SN12C renal, 27.6%; with UO-31 renal, 9.18% (active); with TK-10 renal, 72.2%; in the assay with ACHN renal it was 39.5%. Besides, the growth in the assay on CAKI-1 renal was 20.9%; with A498 renal, 64%; in the assay with CCRF-CEM leukemia, 27.8%; in the assay on MOLT-4 leukemia it was 3.73% (active); in the assay with SR leukemia, 9.85% (active); in the assay with RPMI-8226 leukemia, 10.4%. Moreover, the growth is 51.9% in the assay on OVCAR-8 ovarian; 31% with OVCAR-5 ovarian; 51.7% with OVCAR-4 ovarian; 60.7% in the assay on IGROV1 ovarian; 47.5% in the assay with OVCAR-3 ovarian; -16.9% (active) in the assay on HS 578T breast. In the assay with NCI/ADR-RES ovarian, the growth was 35.5%.
As to `CSC(=S)N/N=C(\C)c1ccccn1`, the growth is 21.7% with SK-MEL-2 melanoma; 4.31% (active) in the assay with EKVX NSCLC; 24.2% with SN12C renal; -0.858% (active) with UO-31 renal; 41.7% in the assay with TK-10 renal; 14.8% in the assay on ACHN renal. In addition, the growth in the assay on CAKI-1 renal is -9.67% (active); in the assay with A498 renal, -3.97% (active); in the assay on CCRF-CEM leukemia, 7.65% (active); in the assay on MOLT-4 leukemia it was 0.153% (active); in the assay on SR leukemia, -3.68% (active); with RPMI-8226 leukemia, 12%. Also, the growth with OVCAR-8 ovarian was 14.6%; with OVCAR-5 ovarian, 27.1%; in the assay with SK-OV-3 ovarian, 30.2%; in the assay with IGROV1 ovarian it was 19.4%; in the assay with OVCAR-3 ovarian, 5.95% (active); in the assay on HS 578T breast it was 38.1%. Besides, the growth with NCI/ADR-RES ovarian was 12.8%.
Take `COC(=O)c1cc(Cl)cc([N+](=O)[O-])c1O`: the growth in the assay with SK-MEL-2 melanoma is 135%; in the assay with EKVX NSCLC it was 88.8%; with SN12C renal, 108%; in the assay on UO-31 renal, 87.1%; with TK-10 renal, 118%; in the assay on ACHN renal it was 106%. Further, the growth in the assay with CAKI-1 renal is 92.6%; in the assay on A498 renal, 89.5%; in the assay on CCRF-CEM leukemia, 25.6%; with MOLT-4 leukemia it was 61.6%; in the assay on SR leukemia it was 63.5%; in the assay on RPMI-8226 leukemia, 93.3%. Further, the growth in the assay on OVCAR-8 ovarian is 105%; in the assay on OVCAR-5 ovarian, 93.7%; in the assay on OVCAR-4 ovarian, 122%; with SK-OV-3 ovarian, 116%; in the assay with OVCAR-3 ovarian it was 114%; in the assay with HS 578T breast, 107%. Besides, in the assay on NCI/ADR-RES ovarian, the growth was 114%.
In the case of `CNCc1cccc2c1OCCOCCOCCC(C)S(=O)(=O)c1ccc(cc1)-c1cnc(N)c(n1)C(=O)N2` (stereo unspecified), the growth in the assay with SK-MEL-2 melanoma was 75.2%; in the assay with EKVX NSCLC, 52.3%; in the assay on SN12C renal it was 45.9%; in the assay with UO-31 renal it was 44.4%; in the assay on TK-10 renal it was 66.8%; in the assay with ACHN renal, 18.9%. In addition, the growth in the assay on CAKI-1 renal was 18.6%; with A498 renal, 6.01% (active); with CCRF-CEM leukemia, 2.12% (active); in the assay with MOLT-4 leukemia it was 16.4%; with SR leukemia, -19.2% (active); in the assay with RPMI-8226 leukemia, 54.8%. Moreover, the growth in the assay on OVCAR-8 ovarian is 2.48% (active); with OVCAR-5 ovarian, 115%; with OVCAR-4 ovarian, 75.5%; with SK-OV-3 ovarian, 23.2%; with OVCAR-3 ovarian, 25.7%; in the assay on HS 578T breast, 0.126% (active). For the same compound, the growth in the assay on NCI/ADR-RES ovarian was 91.6%.
